Measurements from PubChem BioAssay.
Results filed as inconclusive are left out. Activity calls are given as the source filed them.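 How the source made its calls, unless noted: active means normalized viability below 100% at a tested concentration; inactive means the rest.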

How the values were obtained:
[1] = growth inhibition of DIPG glioma cells, dose response, cell-based, SU-DIPG-XVII, MIPE5.0, CellTiter-Glo, qHTS (AID 1347060; cut-off not given, nearly all actives have AC50 up to about 26 µM;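 on AC50: cells exposed to compound for 48 hours before viability readout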); settings: SU-DIPG-XVII viability, CellTiter-Glo ATP luminescence
[2] = viability loss in pontine glioma line – cell-based, SU-DIPG-XXV, MIPE5.0, CellTiter-Glo, qHTS, dose response (AID 1347065; cut-off not given, nearly all actives have AC50 up to about 26 µM;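 further: cells exposed to compound for 48 hours before ATP readout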); settings: CellTiter-Glo ATP luminescence
[3] = ovarian cancer cell viability with rucaparib, profiling panel, oncology-focused library, rucaparib conditional (AID 1508598); settings: patient-derived ovarian cancer cells, CellTiter-Glo viability, 144 h, active compounds read low
[4] = JHH-DIPG-1 glioma cell viability, MIPE5.0 library, CellTiter-Glo luminescence, qHTS (AID 1347067; cut-off not given, nearly all actives have AC50 up to about 26 µM;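 further: cells exposed to compound for 48 hours before readout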); settings: JHH-DIPG-1 glioma viability, CellTiter-Glo ATP luminescence
[5] = SU-DIPG-XXV glioma cell viability, MIPE5.0 library, qHTS (AID 1347068; cut-off not given, nearly all actives have IC50 up to about 30 µM)

CN[C@H]1CN(c2ccc3c(=O)c(C(=O)O)cn(-c4nccs4)c3n2)C[C@@H]1OC
inactive: viability ([3]; at 0.000305 µM, OCI-C5x cells, with rucaparib 10 µM, 100% = cells with rucaparib alone) 118% | viability ([3]; at 0.000305 µM, OCI-C5x cells, without rucaparib) 108% | viability ([3]; at 0.000305 µM, OCI-P5x cells, without rucaparib) 105% | viability ([3]; at 0.00122 µM, OCI-C5x cells, with rucaparib 10 µM, 100% = cells with rucaparib alone) 121% | viability ([3]; at 0.00122 µM, OCI-C5x cells, without rucaparib) 111% | viability ([3]; at 0.00488 µM, OCI-C5x cells, with rucaparib 10 µM, 100% = cells with rucaparib alone) 107% | viability ([3]; at 0.00488 µM, OCI-C5x cells, without rucaparib) 103% | viability ([3]; at 0.00488 µM, OCI-P5x cells, with rucaparib 20 µM, 100% = cells with rucaparib alone) 100% | viability ([3]; at 0.0195 µM, OCI-C5x cells, with rucaparib 10 µM, 100% = cells with rucaparib alone) 110% | viability ([3]; at 0.0195 µM, OCI-C5x cells, without rucaparib) 110% | viability ([3]; at 0.0781 µM, OCI-C5x cells, with rucaparib 10 µM, 100% = cells with rucaparib alone) 110% | viability ([3]; at 0.313 µM, OCI-C5x cells, with rucaparib 10 µM, 100% = cells with rucaparib alone) 143% | viability ([3]; at 0.313 µM, OCI-C5x cells, without rucaparib) 119% | viability ([3]; at 1.25 µM, OCI-C5x cells, with rucaparib 10 µM, 100% = cells with rucaparib alone) 154% | viability ([3]; at 1.25 µM, OCI-C5x cells, without rucaparib) 118%
active: AC50 [1] 0.762 µM | AC50 [2] 4.28 µM | viability ([3]; at 0.000305 µM, OCI-P5x cells, with rucaparib 20 µM, 100% = cells with rucaparib alone) 98.3% | viability ([3]; at 0.00122 µM, OCI-P5x cells, with rucaparib 20 µM, 100% = cells with rucaparib alone) 92.3% | viability ([3]; at 0.00122 µM, OCI-P5x cells, without rucaparib) 97.9% | viability ([3]; at 0.00488 µM, OCI-P5x cells, without rucaparib) 98.6% | viability ([3]; at 0.0195 µM, OCI-P5x cells, with rucaparib 20 µM, 100% = cells with rucaparib alone) 93.2% | viability ([3]; at 0.0195 µM, OCI-P5x cells, without rucaparib) 95.3% | viability ([3]; at 0.0781 µM, OCI-C5x cells, without rucaparib) 92.5% | viability ([3]; at 0.0781 µM, OCI-P5x cells, with rucaparib 20 µM, 100% = cells with rucaparib alone) 91.4% | viability ([3]; at 0.0781 µM, OCI-P5x cells, without rucaparib) 91.4% | viability ([3]; at 0.313 µM, OCI-P5x cells, with rucaparib 20 µM, 100% = cells with rucaparib alone) 79.7% | viability ([3]; at 0.313 µM, OCI-P5x cells, without rucaparib) 62.5% | viability ([3]; at 1.25 µM, OCI-P5x cells, with rucaparib 20 µM, 100% = cells with rucaparib alone) 63.6% | viability ([3]; at 1.25 µM, OCI-P5x cells, without rucaparib) 41.5% | viability ([3]; at 5 µM, OCI-C5x cells, with rucaparib 10 µM, 100% = cells with rucaparib alone) 9.22% | viability ([3]; at 5 µM, OCI-C5x cells, without rucaparib) 12.6% | viability ([3]; at 5 µM, OCI-P5x cells, with rucaparib 20 µM, 100% = cells with rucaparib alone) 9.42% | viability ([3]; at 5 µM, OCI-P5x cells, without rucaparib) 6.69%

CC#C[C@@H](CC(=O)O)c1ccc(OCc2cccc(-c3ccc(C(F)(F)F)cc3)c2)cc1
inactive: outcome [1] | outcome [4] | outcome [5]
